Measured values: PubChem BioAssay (Tox21)
Records with an inconclusive call do not appear. Entries that show only a call come without a potency. Unmarked numbers belong to inactive results. The source made the active and inactive calls. The call rests on the fitted dose curve; in most records, active means well fitted cell-killing curve with a large enough effect in the repeat runs; inconclusive means weak or mixed curves, or effect the other way; inactive means flat fitted curve, though single readings scatter.

Legend:
[1] = cAMP Responsive Elements (CRE) small molecule antagonists, cell-based qHTS assay: qHTS cell viability counter screen (AID 2060913); conditions: CRE-bla HEK293T viability, CellTiter-Glo luminescence, 5 h; series mostly up to 92.4 µM; further: nearly all actives have a fitted effect of over 40% in size; further: potency means the concentration at half of the fitted maximal effect
Procedure, shortened: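 Cytotoxicity counter screen multiplexed with the CRE-bla antagonist read: HEK293T cells in DMEM with dialyzed FBS and 25 mM HEPES were treated 3 hrs under 0.25 uM final NKH477, then viability measured by CellTiter-Glo luminescence.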

[2] = cAMP Responsive Elements (CRE) small molecule agonists, cell-based qHTS assay: qHTS cell viability counter screen (AID 2060914); conditions: CRE-bla HEK293T viability, CellTiter-Glo luminescence, 5 h; series mostly up to 92.4 µM; further: nearly all actives have a fitted effect of over 50% in size
Procedure, shortened: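 Cytotoxicity was measured as ATP luminescence (CellTiter-Glo, 30 min at room temperature) in the same wells as the CRE-bla FRET read-out. HEK293T CRE-bla cells had 3 h compound exposure at 37C/5% CO2.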

## Nc1ccc2cc(S(=O)(=O)O)cc(O)c2c1N=Nc1ccccc1C(F)(F)F
[1]
  Potency: inactive
[2]
  Potency: inactive

## C[C@H]1C[C@H](O)c2ccsc2S1(=O)=O
[1]
  Potency: inactive
[2]
  Potency: inactive

## Cc1nc2ccccc2n1Cc1ccc(Cl)cc1
[1]
  Potency: inactive
[2]
  Potency: inactive

## CCCC(=O)OCC
[1]
  Potency: inactive
[2]
  Potency: inactive

## C=C(CC(=O)O)C(=O)O
[1]
  Potency: inactive
[2]
  Potency: inactive

## C[N+](C)(C)CCCCCCCCCC[N+](C)(C)C
[1]
  Potency: inactive
[2]
  Potency: inactive

## CCC(CC)C(C)CCOC(C)=O (configuration not stated)
[1]
  Potency: inactive
[2]
  Potency: inactive

## C=C(C)C(=O)OCCN(CC)CC
[1]
  Potency: inactive
[2]
  Potency: inactive

## CCCc1c(OCCCCc2nn[nH]n2)ccc(C(C)=O)c1O
[1]
  Potency: inactive
[2]
  Potency: inactive

## O=C(O)c1cccc(C(=O)O)n1
[1]
  Potency: inactive
[2]
  Potency: inactive

## O=C(c1ccc(F)cc1)C1CCN(CCn2c(=S)[nH]c3ccccc3c2=O)CC1
[1]
  Potency: inactive
[2]
  Potency: inactive

## O=C1CCCCC1C1CCCCC1 (configuration not stated)
[1]
  Potency: inactive
[2]
  Potency: inactive

## NCCCC(O)(P(=O)(O)O)P(=O)(O)O
[1]
  Potency: inactive
[2]
  Potency: inactive

## NCCNC(=O)c1ccc(Cl)cn1
[1]
  Potency: inactive
[2]
  Potency: inactive

## CCOC(=O)CCC(=O)OCC
[1]
  Potency: inactive
[2]
  Potency: inactive

## NC(=O)C(c1ccccc1)(c1ccccc1)[C@@H]1CCN(CCc2ccc3c(c2)CCO3)C1
[1]
  Potency: inactive
[2]
  Potency: inactive

## CCC(=O)/C=C/C1C(C)=CCCC1(C)C (configuration not stated)
[1]
  Potency: inactive
[2]
  Potency: inactive

## CC(CN(C)C)C(C)(O)Cc1ccc(Cl)cc1 (configuration not stated)
[1]
  Potency: inactive
[2]
  Potency: inactive

## CC1=C(C=O)C(C)(C)CC=C1
[1]
  Potency: inactive
[2]
  Potency: inactive

## CC(=O)Nc1ccc(OC(=O)c2ccccc2OC(C)=O)cc1
[1]
  Potency: inactive
[2]
  Potency: inactive

## C1CCC2OC2C1 (configuration not stated)
[1]
  Potency: inactive
[2]
  Potency: inactive

## CSc1cnc(C)cn1
[1]
  Potency: inactive
[2]
  Potency: inactive

## CC(=O)N(c1onc(C)c1C)S(=O)(=O)c1ccc(N)cc1
[1]
  Potency: inactive
[2]
  Potency: inactive

## O=C(C(=O)c1ccc(Br)cc1)c1ccc(Br)cc1
[1]
  viability change, negative = cytotoxic: -3.96% [at 18.9 µM]
[2]
  activity change, negative = cytotoxicity: -3.4% [at 18.9 µM]

## C[Si](C)(C)N[Si](C)(C)C
[1]
  Potency: inactive
[2]
  Potency: inactive

## CC(=O)CC(=O)Nc1ccccc1
[1]
  Potency: inactive
[2]
  Potency: inactive

## O=C(O)CS
[1]
  Potency: inactive
[2]
  Potency: inactive

## CCOC(=O)/C=C/C(=O)O
[1]
  Potency: inactive
[2]
  Potency: inactive

## O=C(/C=C/C=C/c1ccc2c(c1)OCO2)N1CCCCC1
[1]
  Potency: inactive
[2]
  Potency: inactive

## CCn1cc(C(=O)O)c(=O)c2cc(F)c(N3CCNCC3)cc21
[1]
  Potency: inactive
[2]
  Potency: inactive

## CN1CCN(C(=O)C2CCCCC2)CC1
[1]
  Potency: inactive
[2]
  Potency: inactive

## Cc1ccc(S(=O)(=O)NC(=O)NC2CCCC2)cc1
[1]
  Potency: inactive
[2]
  Potency: inactive

## CCC(OCCCOC)OC(C)=O (configuration not stated)
[1]
  Potency: inactive
[2]
  Potency: inactive

## O=C(NCC1CN(c2ccc(N3CCOCC3=O)cc2)C(=O)O1)c1ccc(Cl)s1 (configuration not stated)
[1]
  Potency: inactive
[2]
  Potency: inactive

## CC1(C)CCC(C)(C)c2cc(NC(=O)c3ccc(C(=O)O)cc3)ccc21
[1]
  Potency: inactive
[2]
  Potency: inactive

## CCc1ccc2c(c1)C(=O)c1ccccc1C2=O
[1]
  Potency: inactive
[2]
  Potency: inactive

## Cc1cc(OI)c(C(C)C)cc1-c1cc(C(C)C)c(OI)cc1C
[1]
  Potency: inactive
[2]
  Potency: inactive

## O=[N+]([O-])c1ccc(F)cc1F
[1]
  Potency: inactive
[2]
  Potency: inactive

## COc1cc(C)ccc1C(C)C
[1]
  Potency: inactive
[2]
  Potency: inactive

## CC(C)CC(C)(C)C
[1]
  Potency: inactive
[2]
  Potency: inactive

## CC/C(=C(/c1ccc(O)cc1)c1ccc(OCCN(C)C)cc1)c1ccccc1
[1]
  Potency: 37.6 µM (active)
[2]
  Potency: inactive

## CC1(C)[C@H]2CC[C@]1(C)[C@H](O)C2
[1]
  Potency: inactive
[2]
  Potency: inactive

## COc1ccccc1N1CCN(CCCCNC(=O)c2ccc(-c3ccc(C(C)=O)cc3)cc2)CC1
[1]
  Potency: inactive
[2]
  Potency: inactive

## CN1CCCC1=O
[1]
  Potency: inactive
[2]
  Potency: inactive

## CCC1(C)NC(=O)NC1=O (configuration not stated)
[1]
  Potency: inactive
[2]
  Potency: inactive

## Cc1ncc([N+](=O)[O-])n1CC(C)O (configuration not stated)
[1]
  Potency: inactive
[2]
  Potency: inactive

## CCN(C(=O)c1cc(C)cc(OC[C@H](C)Nc2ccncc2)c1)C(C)C
[1]
  Potency: inactive
[2]
  Potency: inactive

## C[C@@H]1C[C@H]2[C@@H]3CCC4=CC(=O)C=C[C@]4(C)[C@@]3(F)[C@@H](O)C[C@]2(C)[C@@]1(O)C(=O)COP(=O)(O)O
[1]
  Potency: inactive
[2]
  Potency: inactive

## CCCC(C)=O
[1]
  Potency: inactive
[2]
  Potency: inactive

## CN(C)C(=O)NC1(c2ccccc2)CCN(CCC[C@]2(c3ccc(Cl)c(Cl)c3)CCCN(C(=O)c3ccccc3)C2)CC1
[1]
  viability change, negative = cytotoxic: -0.11% [at 18.9 µM]
[2]
  activity change, negative = cytotoxicity: -0.87% [at 18.9 µM]

## CC1=CCC(=O)O1
[1]
  Potency: inactive
[2]
  Potency: inactive

## O=c1c2ccccc2oc2ccccc12
[1]
  Potency: inactive
[2]
  Potency: inactive

## CCCCCOC(=O)CCCC
[1]
  Potency: inactive
[2]
  Potency: inactive

## Cc1ccc(N(C)C)cc1
[1]
  Potency: inactive
[2]
  Potency: inactive

## O=C1c2ccccc2C(=O)c2c1ccc(O)c2O
[1]
  Potency: inactive
[2]
  Potency: inactive

## O=C(Nc1ccccc1)c1cc([N+](=O)[O-])ccc1Cl
[1]
  Potency: inactive
[2]
  Potency: inactive
